# Source: PubChem BioAssay
# In the library only some 21% were active in any assay of this set; here they are far more common.
# HCMV inh: human cytomegalovirus inhibition. HFF cells, HCMV-luciferase reporter, 72 h; hits give low values. activity change, negative = inhibition, % at 57.5 µM. 410,000 tested, 4.5% active. AID 1259415; in the data active = activity change below about -60%; inconclusive = no clear call, values can overlap the other calls; inactive = above about -39%; note: % is set by controls: 0 for no effect and ±100 for the full control effect
#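 Compounds were evaluated in HFFs infected with an HCMV luciferase reporter virus (MOI 1 PFU/cell). Luciferase in lysates collected 72 h post infection served as the replication measure.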
# Shiga toxin inh: blocks Shiga toxin action in Vero cells. inhibition, % at 38.7 µM. Vero cells, Shiga toxin protein synthesis inhibition reporter. AID 2315. 290,000 tested, 9.2% active; in the data active = inhibition mostly above about 28%, no sharp cut-off; inactive = mostly below about 43%; note: 0% is about no effect
# Pf growth 48h: P. falciparum growth inhibition at 48 hours (one generation); Potency, µM (highest dose often 28.7 µM), inactives show top-dose activity change, negative = inhibition, usual class: inhibitors; 310,000 tested, 5.9% active; P. falciparum luciferase growth in erythrocytes, 48 h; note: potency is the fitted concentration of half-maximal effect; % is set by controls: 0 for no effect and ±100 for the full control effect
#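 Luciferase-expressing P. falciparum in infected erythrocytes (2% hematocrit, 0.1% parasitemia final) in RPMI 1640/0.5% Albumax were exposed to compound for 48 hours at 37 C, 5% CO2; growth read as luminescence.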
# HCV inh: blocks hepatitis C virus | 340,000 tested, 3.4% active | Huh7.5.1 HCVcc-Cre infection, luciferase reporter, 44 h | Potency, µM (top dose mostly 41.8 µM), inactives show at the highest dose activity change, negative = inhibition, hits mostly inhibitors; note: potency is the fitted concentration of half-maximal effect; % is set by controls: 0 for no effect and ±100 for the full control effect
#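 After 44 h co-culture of compound, cells and HCVcc-Cre (~0.5 moi), substrate is added for 15 min at room temperature and luciferase measured over 15 sec. Cells were seeded at 1,000/well and pre-cultured 4 h.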
# Cycloheximide cs: counter-screen for Shiga toxin inhibitors: cycloheximide protein synthesis inhibition; cell reporter, cycloheximide protein synthesis inhibition counterscreen; 300,000 tested, 12% active; max response, %; in the data active = max response mostly above about 13%, no sharp cut-off; inactive = mostly below about 14%; note: read at 38.3 µM for the half of the compounds with a filed dose; 0% is about no effect
# Pf growth 96h: P. falciparum growth inhibition at 96 hours; P. falciparum luciferase reporter growth, 96 h; Potency, µM (series often up to 28.7 µM), without a hit: top-dose activity change, negative = inhibition, most hits filed as inhibitors; 320,000 tested, 6.9% active; note: potency is the fitted concentration of half-maximal effect; % is set by controls: 0 for no effect and ±100 for the full control effect
#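 Plates of compound plus infected erythrocytes (2% hematocrit, 0.05% parasitemia final) incubate 96 hours, 37 C, 5% CO2. Detection reagent added; reduced luminescence from the parasites' luciferase reporter flags inhibition.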
# Starred values were filed as active, the others as inactive; ? = inconclusive; . = no result given; [ ] = remark or other dose. Unless noted, calls come from the whole dose curve; as a rule, active = well fitted inhibition curve with a large enough effect; inconclusive = small, poorly fitted or top-dose-only effect, or another doubt; inactive = no such curve, though single readings can be large or run the other way.
SMILES,HCMV inh,Shiga toxin inh,Pf growth 48h,HCV inh,Cycloheximide cs,Pf growth 96h
COc1ccc(-n2cnnc2SCC(=O)N2CCN(c3ccccc3)CC2)cc1,-23,-8,.,-8%,6,-28%
COc1ccccc1CCc1nnc(CCC(=O)N(C)Cc2cccc3cnccc23)o1,-20,86*,?,?,45*,5%
CCOC(=O)c1c(S(=O)(=O)N2CCCC(C(=O)Nc3cc(C)ccc3OC)C2)c(C)n(C)c1C (centres undefined),10,.,.,.,.,.
COc1ccc(Cl)cc1C(=O)Nc1nc(C)cc(C)n1,7,.,?,-8%,7,?
CCc1nnc(NC(=O)C2CC(=O)N(Cc3ccco3)C2)s1 (centres undefined),-17,-5,6%,-6%,1,5%
O=C(Nc1ccccc1)C1=C[C@@H](c2ccc(Br)cc2)C[C@@H](OCc2ccc(CO)cc2)O1,-11,86*,?,?,46*,?
Cc1ccccc1-c1noc(-c2ccc(NCC3CCCO3)c([N+](=O)[O-])c2)n1 (centres undefined),25,.,.,.,.,.
N#Cc1cc(Oc2ccc3ccccc3c2)c(-n2nnc3ccccc32)cc1C#N,-65*,-9,.,-30%,-5,?
COc1cc([N+](=O)[O-])ccc1NC(=O)NNC(=O)c1sccc1C,61,35*,40%,-1%,26*,6%
Cc1ccc(NC(=O)C2CC2C)c(Cl)c1 (centres undefined),-11,62,30%,9%,30*,-11%
COc1ccccc1C(=O)N1CCN(C(=O)[C@H]2O[C@@H](n3cnc4c(N)ncnc43)[C@H](O)[C@@H]2O)CC1,13,.,.,.,.,.
O=C(CCNS(=O)(=O)c1ccccc1)OCc1nnc(-c2ccccc2)o1,3,.,69%,25%,.,97%
CN(c1ccc(C(=O)NC2CCCC2)cc1)S(=O)(=O)c1ccc(Cl)cc1,7,9,-19%,-17%,-2,33%
O=C(CCCc1ccccc1)NC12CC3CC(CC(C3)C1)C2,155,.,38%,4%,46*,-15%
CC(C)(C)OC(=O)N/N=C\c1ccc([N+](=O)[O-])s1,-21,81*,?,-33%,58*,7%
O=C1C(Cl)=C(N2CCCC2)C(=O)N1c1ccc(F)cc1,-14,10,?,13%,-2,0%
COc1ccc(-c2csc(N)n2)cc1,-7,58*,141%,?,37*,85%
COc1cc(C(=O)NCCC(=O)NC(C)CCc2ccccc2)cc(OC)c1OC (centres undefined),0,9,?,-3%,-5,-1%
CCN1CCN(CC(=O)N2CCCC(C(=O)c3ccc(Oc4ccccc4)cc3)C2)CC1 (centres undefined),46,56*,?,?,25*,?
COC(=O)c1ccccc1C(=O)N1CCCC(CCC(=O)NCc2ccc(F)c(F)c2)C1 (centres undefined),35,93*,69%,4%,41*,32%
C#CCNC(=O)C[C@@H]1C[C@@]2(C(=O)OC)CCCCC=C2N(CCCCCCCC)C1=O,24,.,.,.,.,.
Nc1c(C(=O)Nc2ccc(Br)cc2)sc2nc(-c3ccco3)ccc12,-60*,38*,-53%,?,29*,0%
COc1ccc(Cn2c(SCc3ccc(C(=O)NC4CCCCC4)cc3)nc3cccnc32)cc1,2,.,.,.,.,.
COc1ccc(-c2ccc3ccccc3n2)cc1OC,61,133*,56%,?,46*,159%
NC(=Nc1ccccc1)Nc1ccccc1,-20,-11,-1%,?,-2,?
CCCn1c(N2CCN(C(=O)/C=C/C(=O)O)CC2)nc2ccccc21,0,-2,?,22%,-4,163%
CCCN1CCC(=NNC(=O)c2ccc(Br)o2)CC1,-31,70*,21%,2%,41*,52%
CC(C(=O)NC1C=CS(=O)(=O)C1)N1C(=O)/C(=C\c2ccccc2)SC1=S (centres undefined),?,24*,-12%,3%,23*,?
Nc1c(-c2cccs2)cnc2c(-c3ccc(F)cc3)cnn12,30,118*,162%,?,43*,437%
O=C(C1=C[C@H](c2ccc3c(c2)OCO3)C[C@H](OCc2ccc(CO)cc2)O1)N1CCCCCCC1,-3,28,?,35%[8.37 µM],-1,?
